# “And” between values parts separate entries of the source, which are not always exact repeats. Equal entries are not always repeated. In all, about 1,700 compounds were measured (“fraction of GFP-LC3-positive cells (≥5 vesicles/cell)”: median about 0.43, highest 2% from about 0.81 on). Only a selection was taken, and the highest values are over-represented in it overall.
# Test system: CbCln3 Δex7/8/Δex7/8 GFP-LC3 cerebellar neuronal cells
# Experiment: fraction of GFP-LC3-positive cells (≥5 vesicles/cell); higher = more autophagosome accumulation
# How it was run: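 Wild-type or mutant CbCln3 cerebellar cells stably expressing GFP-LC3 (2 × 10^3/well, 384-well) received ~50 nL compound in DMSO by pin transfer, in duplicate, for 24 h at 33 °C. Hoechst 33342 and LysoTracker Red were added for the final 30 min before 3.2% PFA fixation and 10× imaging of three fields per well. CellProfiler counted GFP-LC3 vesicles per cell. The value is the fraction of cells with 5 or more vesicles, averaged over duplicates, with out-of-focus images excluded.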
row,SMILES,fraction of GFP-LC3-positive cells
1,C[C@@H]1CC([C@H](O)CC2CC(=O)NC(=O)C2)C(=O)[C@@H](C)C1 (some centres not stated) [cycloheximide],0.481
2,C[C@@]1(CO)[C@H](O)CC[C@@]2(C)[C@H]1CC[C@H]1C[C@@H]3C[C@@]12CC[C@]3(O)CO [aphidicolin],0.623
3,CC(=O)OCC(=O)[C@H]1CC[C@H]2[C@@H]3CC[C@H]4C[C@H](O)CC[C@]4(C)[C@H]3C(=O)C[C@]12C [Alfadolone acetate],0.441
4,CCCCc1ccc(C(=O)O)nc1 [Fusaric acid],0.408
5,O=C1C=CC(=O)c2c(O)cccc21 [juglone],0.367
6,N#CC(C#N)=NNc1ccc(OC(F)(F)F)cc1,0.936
7,COc1cc2c(cc1OC)C(C)NCC2.Cl (configuration not stated),0.422
8,Cc1nccc2c1[nH]c1cc(O)ccc12.Cl.O [Harmol hydrochloride monohydrate],0.441
9,OC(c1ccccc1)(c1ccccc1)C1CCNCC1 [Azacyclonol],0.306
10,C/C(O)=C(\C#N)C(=O)Nc1cc(Br)ccc1Br,0.547 and 0.552
11,O=C(CCCN1CCC2(CC1)C(=O)NCN2c1ccccc1)c1ccc(F)cc1 [Spiperone],0.376
12,C=C1[C@@H]2CC[C@H]3[C@]4(C)C[C@H](O[C@H]5O[C@H](CO)[C@@H](OS(=O)(=O)[O-])[C@H](OS(=O)(=O)[O-])[C@H]5OC(=O)CC(C)C)C[C@@H](C(=O)O)[C@H]4CC[C@]3(C2)[C@H]1O.[K+].[K+] [Atractyloside potassium salt],0.314
13,O.O.O.O=C1OC2(c3cc(Br)c([O-])cc3Oc3c2cc(Br)c([O-])[c]3[Hg][OH])c2ccccc21.[Na+].[Na+] (configuration not stated) [Merbromin],0.954
14,C[C@@H]1CC[C@@]2(NC1)O[C@H]1C[C@H]3[C@@H]4CC=C5C[C@@H](O)CC[C@]5(C)[C@H]4CC[C@]3(C)[C@H]1[C@@H]2C [Solasodine],0.378
15,CN1C[C@H](CNC(=O)OCc2ccccc2)C[C@@H]2c3cccc4c3c(cn4C)C[C@H]21 [Metergoline],0.238
16,c1ccc(C2CC2)c(OCC2=NCCN2)c1,0.404

row,SMILES,fraction of GFP-LC3-positive cells
1,CCNC(=O)[C@H]1O[C@@H](n2cnc3c(N)ncnc32)C(O)[C@H]1O (some centres not stated) [5'-N-Ethylcarboxamidoadenosine (NECA)],0.445
2,COc1cc2c(cc1O)C[C@H]1c3c(cc(O)c(OC)c3-2)CCN1C [Boldine],0.447
3,Cc1c(C(=O)c2cccc3ccccc23)c2cccc3c2n1[C@H](CN1CCOCC1)CO3,0.451 and 0.539
4,CC1=NCCc2c1[nH]c1cc(O)ccc21.Cl.O.O [Harmalol hydrochloride dihydrate],0.479
5,C[C@H](N)C(=O)N[C@@H](C)C(=O)N[C@@H](Cc1ccccc1)C(=O)CCl,0.742 and 0.818
6,CC(=O)C(C)O.CC(Cc1ccccc1)NCCC(c1ccccc1)c1ccccc1 (configuration not stated) [Prenylamine lactate],0.266
7,CC(C)c1c(CN(C)C(C)Cc2ccccc2)n(C)n(-c2ccccc2)c1=O (configuration not stated) [Famprofazone],0.405
8,CC(C)(C)c1cc(C=C(C#N)C#N)cc(C(C)(C)C)c1O [tyrphostin 9],0.882
9,N#CC(C#N)=Cc1ccc(O)c(O)c1,0.348
10,N#CC(C#N)=Cc1cc(O)c(O)c(O)c1,0.46
11,CC(C)(C)c1cc(C=C(C#N)C#N)cc(C(C)(C)C)c1O,0.718
12,"COc1ccc(CC2c3cc(OC)c(OC)cc3CCN2C)cc1OC (racemic) [Laudanosine (R,S)]",0.508
13,c1cncc([C@H]2CCCCN2)c1 [Anabasine],0.34
14,C[N+]1(C)C2CC[C@H]1C[C@@H](OC(=O)C(CO)c1ccccc1)C2.O=[N+]([O-])[O-] (some centres not stated) [Methylatropine nitrate],0.451
15,COc1ccc(CCN2CCC(Nc3nc4ccccc4n3Cc3ccc(F)cc3)CC2)cc1 [Astemizole],0.587
16,CC[N+]1(C)CCCC(OC(=O)C(O)(c2ccccc2)c2ccccc2)C1.[Br-] (configuration not stated) [Pipenzolate bromide],0.4

# From the supplement of paper PMC6953052
